# Laboratory results published in PubChem BioAssay (NCATS).
# Records with an inconclusive call do not appear. Unmarked numbers belong to inactive results. The call rests on the fitted dose curve; in most records, active means well fitted curve in the direction sought with a large enough effect; inconclusive means small, poorly fitted or top-dose-only effect, or another doubt; inactive means no such curve, though single readings can be large or run the other way.
# Molecular target: Protein phosphatase 1D (Homo sapiens) (UniProt O15297)
# Test: Rhodamine-PBP qHTS Assay for Modulators of WT P53-Induced Phosphatase 1 (WIP1) (AID 1347425); further: % of control where 0% means no effect
# Details: recombinant WIP1, Rhodamine-PBP phosphate fluorescence, real-time; series mostly up to 57.5 µM; activity change, negative = inhibition: at the top concentration
# Procedure, shortened: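 Steps: enzyme with Rh-PBP sensor and compounds, room-temperature incubation of 1 hr, baseline read, addition of VEPPL-pS-QETFS (10 uM final), kinetic fluorescence reads at 525/598 nm. Activity equals final minus baseline signal.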
# Chain of Protein phosphatase 1D (Homo sapiens) (O15297 whole entry, looked up): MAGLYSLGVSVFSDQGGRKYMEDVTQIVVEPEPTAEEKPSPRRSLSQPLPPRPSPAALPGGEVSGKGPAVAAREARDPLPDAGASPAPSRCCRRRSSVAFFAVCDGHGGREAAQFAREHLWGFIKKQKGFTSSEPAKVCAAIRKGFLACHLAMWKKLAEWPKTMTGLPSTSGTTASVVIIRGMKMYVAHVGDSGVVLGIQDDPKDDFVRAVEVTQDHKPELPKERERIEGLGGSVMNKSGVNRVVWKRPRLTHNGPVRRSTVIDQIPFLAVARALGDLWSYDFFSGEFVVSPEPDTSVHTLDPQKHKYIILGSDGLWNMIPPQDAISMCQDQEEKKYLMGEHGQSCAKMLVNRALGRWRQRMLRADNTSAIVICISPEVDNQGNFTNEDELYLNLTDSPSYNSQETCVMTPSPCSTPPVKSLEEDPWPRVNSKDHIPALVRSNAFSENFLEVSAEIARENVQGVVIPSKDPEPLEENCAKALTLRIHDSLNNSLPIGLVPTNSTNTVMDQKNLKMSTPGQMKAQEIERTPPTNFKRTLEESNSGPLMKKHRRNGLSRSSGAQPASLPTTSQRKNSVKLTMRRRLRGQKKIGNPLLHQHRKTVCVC
row,Structure (SMILES),"activity change, negative = inhibition [%]"
1,CN(C)CCN(Cc1ccc(Cl)cc1)c1ccccn1,8.79
2,COc1ccc(-c2nc3ccc(C4=NNC(=O)CC4C)cc3[nH]2)cc1 (stereo not drawn),169
3,O[C@@H](COc1cccc2ncccc12)CN1CCN(C2c3ccccc3[C@@H]3[C@H](c4ccccc42)C3(F)F)CC1 (stereo partly drawn),-5.28
4,C[C@@H]1C[C@H]2[C@@H]3CCC4=CC(=O)C=C[C@]4(C)[C@@]3(F)[C@@H](O)C[C@]2(C)[C@@]1(O)C(=O)CO,15
5,COc1ccnc(CS(=O)c2nc3ccc(OC(F)F)cc3[nH]2)c1OC (stereo not drawn),78.9
6,OC[C@H]1O[C@@H](OCCc2ccc(O)cc2)[C@H](O)[C@@H](O)[C@H]1O,1.31
7,CCCCC[C@H](O)C=C[C@H]1[C@H](O)CC(=O)[C@H]1CC=CCCCC(=O)O,-4.33
8,O=C(CCCN1CCN(c2ccc(F)cc2)CC1)NC1c2ccccc2CSc2ccccc21 (stereo not drawn),-9.73
